# ATXN2 expr inh – Primary qHTS for Inhibitors of ATXN expression; HEK-293 ATXN2-luciferase reporter, luminescence, 24 h; Potency, µM (titrated, usually from 57 µM), most hits filed as inhibitors; 360,000 compounds, 0.72% hits; AID 1745845, 2022; further: nearly all actives have a fitted effect of over 55% in size
#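 qHTS (up to 57 uM final) was run with 24 h compound exposure of reporter cells at 37 °C. Each well was multiplexed: SteadyGlo luminescence measured ATXN2-luciferase expression after a fluorogenic Gly-Phe-AFC viability readout (25 uM final).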
# ATXN viability – Viability Counterscreen for Primary qHTS for Inhibitors of ATXN expression. S2 cells (HEK-293 line with an ATXN2-luciferase reporter) viability, CellTiter-Fluor protease fluorescence, 24 h. Potency, µM (titrated, usually from 56.7 µM), actives largely listed as cytotoxic. 400,000 compounds, 0.49% hits; further: nearly all actives have a fitted effect of over 40% in size
# TGFb SMAD3 inh – qHTS for Inhibitors of TGF-b; 410,000 compounds, 1.2% hits; Potency, µM (series often up to 46.1 µM), actives largely listed as inhibitors; AID 588855, 2011; HepG2 CAGA-GFP TGF-b/SMAD3 reporter, GFP fluorescence, 18 h; TGF-beta stimulated, 500 pg/mL final; further: nearly all actives have a fitted effect of over 65% in size
#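 HEPG2 CAGA-GFP, 1000 cells/well; 2 h settle, 37 C; cpd via pin tool; TGF-b 500 pg/mL final; 18 h, 37 C; GFP imaging ex488/em500-530; %Activity normalised to -TGF-b and +DMSO controls; CRC fit, curve class.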
# HepG2 tox – qHTS for Inhibitors of TGF-b: Cytotox Counterscreen; HepG2 CAGA-GFP viability, ATP luminescence, 18 h; Potency, µM (doses to about 46.1 µM), hits mostly cytotoxic; 410,000 compounds, 0.76% hits
#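 HepG2 CAGA-GFP cells (1000/well, DMEM with 1% FBS) received compound, then TGF-beta at 500 pg/mL final, and were incubated 18 hours at 37 degrees C. Viability was read by CellTiter-Glo luminescence. Media-only wells were set as complete cell-killing and DMSO as no toxicity.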
# TDP1 cell noCPT – qHTS for Inhibitors of human tyrosyl-DNA phosphodiesterase 1 (TDP1): qHTS in cells in absence of CPT; 420,000 compounds, 15% hits; Potency, µM (doses to about 46.2 µM), usual class: inhibitors; DT40 Tdp1-/- hTDP1 cells, no CPT, ATP luminescence, 48 h; further: nearly all actives have a fitted effect of over 55% in size
#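 Seeded 400 DT40-hTDP1 cells/well (vehicle DMSO, no 20 nM CPT); pinned compounds; ≥48 hr at 37 °C; CellTiter-Glo luminescence as viability measure.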
# DT40 TDP1 CPT – qHTS for Inhibitors of human tyrosyl-DNA phosphodiesterase 1 (TDP1): qHTS in cells in presence of CPT; chicken DT40 Tdp1-/-;hTDP1 cells + 20 nM CPT, ATP luminescence, 48 h; Potency, µM (doses to about 46.2 µM), hits mostly inhibitors; 420,000 compounds, 12% hits; further: nearly all actives have a fitted effect of over 55% in size
#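 Cell growth measured by CellTiter-Glo luminescence after a minimum 48 h, 37 C compound exposure with 20 nM CPT in Tdp1-knockout DT40 cells stably expressing hTDP1, seeded 400/well; qHTS titration format.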
# Hits are given with their value; n = inactive; u = inconclusive; x = no result shown; [ ] = another dose, or the depositor's remark. In the library only some 17% were active in any assay of this set; here they are far more common. The call rests on the fitted dose curve; in most records, active means well fitted curve in the direction sought with a large enough effect; inconclusive means small, poorly fitted or top-dose-only effect, or another doubt; inactive means no such curve, though single readings can be large; an effect the other way counts as inactive or inconclusive.
SMILES,ATXN2 expr inh,ATXN viability,TGFb SMAD3 inh,HepG2 tox,TDP1 cell noCPT,DT40 TDP1 CPT
COc1ccc(CC(O)CO)cc1OCc1ccccc1 (configuration not stated),x,n,n,n,n,n
CCNC(=S)N/N=C/c1cccc(OCc2c(F)cccc2Cl)c1,n,n,u,n,16µM,u
Cc1ccccc1Nc1c([N+](=O)[O-])cncc1[N+](=O)[O-],n,n,u,n,15µM,u
COc1ccc(N2C(=O)c3ccccc3NC(=O)C2C(=O)Nc2ccc3c(c2)OCCO3)cc1 (configuration not stated),x,x,x,x,n,u
COc1ccc(N(C(=O)c2ccccc2C)S(=O)(=O)c2ccc(C)cc2)cc1,n,n,n,n,u,12µM
Cc1nn(C)c(C)c1S(=O)(=O)N(CC(=O)N1CCN(c2ccccc2)CC1)c1ccc(C(C)C)cc1,x,x,u,n,16.4µM,16.4µM
CN1CCN(C(CNC(=O)c2cccc(F)c2)c2ccc3c(c2)OCO3)CC1 (configuration not stated),n,n,n,n,n,n
O=C(N/N=C/c1cccs1)c1n[nH]c2c1CCC2,u,u,n,n,3.7µM,4.1µM
CCC1(C2CCN(C(=O)c3csc(C(C)=O)c3)CC2)NC(=O)N(CCc2scnc2C)C1=O (configuration not stated),x,n,x,x,n,n[9.04 µM]
Cn1cccc1CNCC(O)c1ccccc1 (configuration not stated),n,n,n,n,n,n
Cc1ccc2nc(-c3cccc(Cl)c3)c(Nc3ccc4c(c3)OCO4)n2c1,n,n,n,n,n,u
O=[N+]([O-])c1cncc([N+](=O)[O-])c1Nc1cccc(O)c1,20µM,x,u,n,4.1µM,5.2µM
CC1(Cc2cccc(F)c2)C(=O)Nc2ccc(-c3cccnc3)cc21 (configuration not stated),n,n,n,n,10µM,12µM
C[C@@H]1CC[C@]2(C(=O)O)CC[C@]3(C)C(=CCC4[C@]56CC[C@@](O)(OC5)C(C)(C)C6CC[C@]43C)C2[C@H]1C (some centres not stated),u,25.1µM,u,n,18.4µM,13µM
CC1CCc2c(sc(NC(=O)c3cccs3)c2C(=O)O)C1 (configuration not stated),n,n,n,n,u,u
CCc1ccc(NC(=O)c2cnn(-c3ccccc3)c2-n2cccc2)cc1,n,n,u,n,u,18.4µM
N#CCc1ccc(NC(=O)Nc2cccc(Cl)c2)cc1,n,u,n,n,u,16µM
C=CCc1ccc(OCCN2CCc3ccccc3C2)c(OC)c1,n[11.3 µM],n,n,n,16µM,u
Cc1c(-n2c(SCC(=O)C(C)(C)C)nc3ccccc3c2=O)c(=O)n(-c2ccccc2)n1C,u,u,n,n,n,u
CSCCC(NC(=O)c1ccccc1Br)C(=O)Nc1ccc(C)cc1 (configuration not stated),n,n,n,n,n,n
COc1ccccc1CN1[C@@H](CC(=O)O)c2cc(F)ccc2S1(=O)=O,n,n,n,n,n,n
Cc1cccc(OCc2nc(-c3ccccn3)n[nH]2)c1,n,n,u,n,15µM,21µM
CC1(C(=O)Nc2ccccc2)Cc2c(-c3ccc4c(c3)OCO4)ccnc2O1 (configuration not stated),n,n,n,n,n,u
COc1ccc(-c2ccc(CN3C(CC(C)C)C(=O)N(Cc4cn(CCC5OCCO5)nn4)CCS3(=O)=O)cc2)cc1OC (configuration not stated),n,u,n,n,16µM,21µM
Cc1ccccc1N=C1NC(=O)/C(=C/c2cccn2-c2cccc(C(=O)O)c2)S1,n,u,n,n,n,n
SMILES,ATXN2 expr inh,ATXN viability,TGFb SMAD3 inh,HepG2 tox,TDP1 cell noCPT,DT40 TDP1 CPT
COc1ccc(NC(=O)CSc2nc3c(oc4ccccc43)c(=O)n2Cc2ccco2)cc1Cl,x,x,n,n,21µM,u
CCc1cccc(NC(=O)CCn2nc(C)cc2C)c1,n,n,n,n,n,n
CCCCOCCCNC(=O)C[C@@H]1C[C@@]2(C(=O)OC)CCCCC=C2N(Cc2ccccc2)C1=O,n,n,x,x,13µM,18µM
COC(=O)N1c2ccccc2C=Cc2ccccc21,n,n,n,n,21µM,u
CCCc1c(-c2ccc(F)cc2)ncn1CCc1ccccc1OC,u,u,x,x,16µM,u
COc1ccc(C2=CC(c3sccc3C)n3nnnc3N2)cc1 (configuration not stated),n,n,u,n,n,n
O=S(=O)(c1ccc(N2CCCC2)cc1)C(F)(F)F,n,n,u,n,11.6µM,u
O=C(C1CCN(S(=O)(=O)c2ccc(Br)s2)CC1)N1CCCCC1,n,n,n,n,20.6µM,u
COc1ccc(/C=N/NC(=O)c2ccoc2C)cc1CN1CCN(c2ccc(F)cc2)CC1,x,u,u,n,15µM,u
O=C(c1ccccc1)N(C1=NCCCCS1)c1ccccc1,n,n,n,n,n,n
CCOC(=O)/C=C/c1ccc2c(c1)S(=O)(=O)N(C1CCCC1)[C@H]2CC(=O)OCC,x,x,n,n,u,u
NC(=O)c1nsc(C(=O)N(c2ccc(F)cc2)C(C(=O)NCC2CCCO2)c2ccc3ncccc3c2)c1N (configuration not stated),n,n,n,n,n,n
O=C(c1ccco1)N1CCC2(CC1)CCN(c1ccncc1)CC2,x,x,x,x,20.6µM,u
O=C(c1ccccc1)N1CCN(C(=O)c2ccccc2Br)CC1,n,n,n,n,n,n
O=c1c(O)c(-c2ccccc2)oc2cc(O)cc(O)c12,n,n,u,n,29.9µM,u
COCCn1c(SCC(=O)Nc2cccc(S(N)(=O)=O)c2)nc2cc(Cl)ccc2c1=O,n[11.3 µM],n,n,n,18µM,15µM
Cc1ccc(Cc2c(C)c(C#N)c3[nH]c4ccccc4n3c2=O)cc1,u,n,u,n,23µM,u
Cc1ccc(-c2noc(C3CCCN(C(=O)c4ccc(Cl)cc4)C3)n2)o1 (configuration not stated),u,u,n,n,13µM,u
Cc1cccc(NC(=O)CNC(=O)c2ccccc2Cl)n1,n,n,n,n,n,n
CC(=O)Nc1cccc(NC(=O)Cn2cnc3c2c(=O)n(C)c(=O)n3C)c1,n,n,n,n,n,n
CCOc1ccccc1Nc1sc(C(=O)c2ccc(Cl)cc2)c(N)c1C(=O)NCCc1ccccc1,n,n,n,n,21µM,4.6µM
O=S(=O)(c1ccc2[nH]c3c(c2c1)CCCCC3)N1CCN(c2cccc(Cl)c2)CC1,n,n,u,n,11.6µM,18.4µM

# Screening results: PubChem BioAssay, National Center for Advancing Translational Sciences (NCATS)
